Data published in PMC4081100, “A DNA-binding-site landscape and regulatory network analysis for NAC transcription factors in Arabidopsis thaliana”.

Tests used:
Experiment in all cases: universal protein binding microarray (PBM); transcription factors of Arabidopsis thaliana; high values mean tight binding
[1] = target: T1, GST-ANAC092(1-176) (Arabidopsis thaliana, UniProt Q9FKA0 1-176); conditions: protein: recombinant; tags: GST; chain copies: 2; dsDNA, one strand shown
T1 sequence: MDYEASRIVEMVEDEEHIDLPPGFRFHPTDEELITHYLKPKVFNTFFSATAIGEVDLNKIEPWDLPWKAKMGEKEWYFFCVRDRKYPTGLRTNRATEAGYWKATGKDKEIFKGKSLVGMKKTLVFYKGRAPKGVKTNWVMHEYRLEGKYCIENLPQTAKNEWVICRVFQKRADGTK
How it was run: (§1)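 Binding is expressed as the normalised enrichment score (E-score). Proteins carrying a GST tag, whether NAC-domain, full-length or DNA-binding-domain forms, were induced in cells, and zinc acetate was added for zinc-finger proteins. After purification on glutathione–Sepharose 4B and quantification by A280 or anti-GST western blot, each was applied in duplicate at 200 to 500 nM final to custom all-10-mer Agilent 4 × 180K arrays made double-stranded by primer extension. Gapped and ungapped 8-mers were scored.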

[2] = target: GST-NTL6(1-168) (Arabidopsis thaliana, UniProt Q9SCK6 1-168); conditions: protein: recombinant; tags: GST; chain copies: 2; dsDNA, one strand shown
How it was run: as §1

[3] = target: T2, GST-NST2(1-184) (Arabidopsis thaliana, UniProt Q9M274 1-184); conditions: protein: recombinant; tags: GST; chain copies: 2; dsDNA, one strand shown
T2 sequence: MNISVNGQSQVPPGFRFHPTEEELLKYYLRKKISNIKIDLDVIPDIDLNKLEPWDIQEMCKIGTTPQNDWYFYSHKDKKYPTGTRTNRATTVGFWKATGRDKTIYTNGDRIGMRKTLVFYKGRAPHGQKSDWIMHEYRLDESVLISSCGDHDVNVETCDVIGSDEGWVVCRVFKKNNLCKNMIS
How it was run: as §1

[4] = target: T3, GST-NTL8 NAC domain (Arabidopsis thaliana, UniProt Q9XIN7 14-156); conditions: protein: recombinant; tags: GST; chain copies: 2; dsDNA, one strand shown
T3 sequence: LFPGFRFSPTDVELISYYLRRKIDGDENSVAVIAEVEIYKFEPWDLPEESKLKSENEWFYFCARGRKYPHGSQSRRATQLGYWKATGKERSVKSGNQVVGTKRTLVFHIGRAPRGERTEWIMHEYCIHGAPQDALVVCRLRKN
How it was run: as §1

[5] = target: T4, GST-SND1(1-203) (Arabidopsis thaliana, UniProt Q9LPI7 1-203); conditions: protein: recombinant; tags: GST; chain copies: 2; dsDNA, one strand shown
T4 sequence: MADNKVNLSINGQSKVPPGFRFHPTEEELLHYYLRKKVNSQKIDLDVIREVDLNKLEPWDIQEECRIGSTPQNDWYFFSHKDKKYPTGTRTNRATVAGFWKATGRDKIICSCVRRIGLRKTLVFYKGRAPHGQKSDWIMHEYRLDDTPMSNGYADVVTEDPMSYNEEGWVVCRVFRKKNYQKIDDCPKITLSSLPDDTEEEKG
How it was run: as §1

[6] = target: T5, GST-ANAC019 NAC domain (Arabidopsis thaliana, UniProt Q9C932 14-162); conditions: protein: recombinant; tags: GST; chain copies: 2; dsDNA, one strand shown
T5 sequence: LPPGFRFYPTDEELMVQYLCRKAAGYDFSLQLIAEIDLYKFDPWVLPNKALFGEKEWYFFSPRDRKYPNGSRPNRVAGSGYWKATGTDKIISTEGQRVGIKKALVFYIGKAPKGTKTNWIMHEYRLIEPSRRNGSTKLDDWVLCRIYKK
How it was run: as §1

[7] = target: T6, GST-ANAC092(1-285) full length (Arabidopsis thaliana, UniProt Q9FKA0 1-285); conditions: protein: recombinant; tags: GST; chain copies: 2; dsDNA, one strand shown
T6 sequence: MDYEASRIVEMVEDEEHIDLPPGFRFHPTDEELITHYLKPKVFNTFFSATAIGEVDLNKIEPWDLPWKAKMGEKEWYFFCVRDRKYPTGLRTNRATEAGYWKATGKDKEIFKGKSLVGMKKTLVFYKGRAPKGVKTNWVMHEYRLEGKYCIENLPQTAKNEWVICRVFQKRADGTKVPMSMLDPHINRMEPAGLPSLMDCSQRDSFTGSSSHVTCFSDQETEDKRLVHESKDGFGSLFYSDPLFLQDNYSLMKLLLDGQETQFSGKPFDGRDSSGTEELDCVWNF
How it was run: as §1

[8] = target: T7, GST-NAP(1-166) (Arabidopsis thaliana, UniProt O49255 1-166); conditions: protein: recombinant; tags: GST; chain copies: 2; dsDNA, one strand shown
T7 sequence: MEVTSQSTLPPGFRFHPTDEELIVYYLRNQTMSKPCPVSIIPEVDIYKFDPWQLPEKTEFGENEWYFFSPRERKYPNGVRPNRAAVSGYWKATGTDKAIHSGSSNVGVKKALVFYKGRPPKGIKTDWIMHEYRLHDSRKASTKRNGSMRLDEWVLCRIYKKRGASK
How it was run: as §1

[9] = target: T8, GST-ANAC055(1-171) (Arabidopsis thaliana, UniProt Q9LDY8 1-171); conditions: protein: recombinant; tags: GST; chain copies: 2; dsDNA, one strand shown
T8 sequence: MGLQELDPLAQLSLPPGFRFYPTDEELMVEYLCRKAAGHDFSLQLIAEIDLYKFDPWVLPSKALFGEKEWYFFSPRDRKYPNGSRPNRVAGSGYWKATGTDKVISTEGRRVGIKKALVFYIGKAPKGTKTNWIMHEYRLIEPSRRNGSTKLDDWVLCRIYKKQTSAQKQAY
How it was run: as §1

[10] = target: T9, GST-ATAF1 NAC domain (Arabidopsis thaliana, UniProt Q39013 7-158); conditions: protein: recombinant; tags: GST; chain copies: 2; dsDNA, one strand shown
T9 sequence: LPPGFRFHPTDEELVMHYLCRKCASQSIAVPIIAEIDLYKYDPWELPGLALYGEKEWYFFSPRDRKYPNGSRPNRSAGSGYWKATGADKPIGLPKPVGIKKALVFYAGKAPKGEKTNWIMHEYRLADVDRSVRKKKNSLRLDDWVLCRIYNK
How it was run: as §1

[11] = target: T10, GST-VND3 NAC domain (Arabidopsis thaliana, UniProt Q9FH59 12-162); conditions: protein: recombinant; tags: GST; chain copies: 2; dsDNA, one strand shown
T10 sequence: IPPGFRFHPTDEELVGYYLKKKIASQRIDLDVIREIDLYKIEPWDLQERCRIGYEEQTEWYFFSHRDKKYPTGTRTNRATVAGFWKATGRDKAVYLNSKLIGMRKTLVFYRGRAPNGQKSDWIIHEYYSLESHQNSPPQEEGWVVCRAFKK
How it was run: as §1

[12] = target: T11, GST-VND7 NAC domain (Arabidopsis thaliana, UniProt Q9C8W9 9-158); conditions: protein: recombinant; tags: GST; chain copies: 2; dsDNA, one strand shown
T11 sequence: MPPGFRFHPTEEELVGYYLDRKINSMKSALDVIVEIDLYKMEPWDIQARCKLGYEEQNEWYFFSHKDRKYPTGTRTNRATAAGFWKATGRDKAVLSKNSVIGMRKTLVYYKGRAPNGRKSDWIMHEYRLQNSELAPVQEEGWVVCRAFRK
How it was run: as §1

[13] = target: GST-WRKY1(266-371) (Arabidopsis thaliana, UniProt Q9SI37 266-371); conditions: protein: recombinant; tags: GST; dsDNA, one strand shown
How it was run: as §1

Sequence of GST-WRKY1(266-371) (Q9SI37 266-371): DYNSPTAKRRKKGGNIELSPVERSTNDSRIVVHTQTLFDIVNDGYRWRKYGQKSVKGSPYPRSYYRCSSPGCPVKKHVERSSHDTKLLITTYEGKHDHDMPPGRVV
Sequence of GST-NTL6(1-168) (Q9SCK6 1-168): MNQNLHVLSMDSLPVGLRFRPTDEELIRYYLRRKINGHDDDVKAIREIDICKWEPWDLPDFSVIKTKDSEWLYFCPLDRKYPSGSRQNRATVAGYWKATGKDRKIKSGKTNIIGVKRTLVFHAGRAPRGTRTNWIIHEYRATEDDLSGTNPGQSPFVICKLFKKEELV

TGAGGAAA
binding signal [1]: 0.0937 E-score
binding signal [2]: 0.106 E-score
binding signal [3]: 0.105 E-score
binding signal [4]: 0.429 E-score
binding signal [5]: 0.172 E-score

AGGAAATC
binding signal [1]: 0.0998 E-score
binding signal [2]: 0.102 E-score
binding signal [3]: 0.0993 E-score
binding signal [4]: 0.437 E-score
binding signal [5]: 0.0802 E-score

AGGTAAGG
binding signal [2]: 0.27 E-score
binding signal [6]: 0.101 E-score
binding signal [7]: 0.0822 E-score
binding signal [4]: 0.424 E-score
binding signal [5]: 0.147 E-score

AGGAAACC
binding signal [2]: 0.0999 E-score
binding signal [7]: 0.13 E-score
binding signal [4]: 0.482 E-score
binding signal [5]: 0.0696 E-score

ATCGCGTG
binding signal [1]: 0.382 E-score
binding signal [7]: 0.441 E-score
binding signal [3]: 0.135 E-score
binding signal [5]: 0.266 E-score

GCTAAGGA
binding signal [2]: 0.41 E-score
binding signal [7]: 0.142 E-score
binding signal [5]: 0.064 E-score

ATTTCCTC
binding signal [2]: 0.148 E-score
binding signal [3]: 0.115 E-score
binding signal [4]: 0.437 E-score
binding signal [5]: 0.091 E-score

ACGCGATC
binding signal [1]: 0.314 E-score
binding signal [7]: 0.402 E-score
binding signal [8]: 0.116 E-score
binding signal [3]: 0.198 E-score
binding signal [5]: 0.364 E-score

AAGGAAGC
binding signal [1]: 0.219 E-score
binding signal [2]: 0.43 E-score
binding signal [9]: 0.0894 E-score
binding signal [7]: 0.13 E-score
binding signal [3]: 0.185 E-score
binding signal [4]: 0.188 E-score
binding signal [5]: 0.175 E-score

GGAGGGAA
binding signal [2]: 0.0867 E-score
binding signal [6]: 0.104 E-score
binding signal [8]: 0.074 E-score
binding signal [4]: 0.421 E-score
binding signal [5]: 0.0554 E-score

ACAGTCAA
binding signal [1]: 0.141 E-score
binding signal [9]: 0.0601 E-score
binding signal [10]: 0.081 E-score
binding signal [7]: 0.0848 E-score
binding signal [8]: 0.0868 E-score
binding signal [4]: 0.164 E-score
binding signal [11]: 0.0711 E-score
binding signal [12]: 0.0752 E-score
binding signal [13]: 0.477 E-score

CTACGCCA
binding signal [1]: 0.283 E-score
binding signal [10]: 0.057 E-score
binding signal [7]: 0.34 E-score
binding signal [3]: 0.147 E-score
binding signal [5]: 0.454 E-score

TACGCGAA
binding signal [1]: 0.268 E-score
binding signal [9]: 0.0984 E-score
binding signal [10]: 0.119 E-score
binding signal [7]: 0.368 E-score
binding signal [8]: 0.0761 E-score
binding signal [3]: 0.185 E-score
binding signal [5]: 0.416 E-score

GCTAAGCA
binding signal [2]: 0.411 E-score
binding signal [3]: 0.0614 E-score
binding signal [5]: 0.155 E-score

ACTAGTCA
binding signal [1]: 0.0862 E-score
binding signal [6]: 0.0985 E-score
binding signal [9]: 0.134 E-score
binding signal [10]: 0.0655 E-score
binding signal [7]: 0.0648 E-score
binding signal [8]: 0.0759 E-score
binding signal [4]: 0.128 E-score
binding signal [11]: 0.108 E-score
binding signal [12]: 0.0656 E-score
binding signal [13]: 0.435 E-score

ACGCCACG
binding signal [1]: 0.382 E-score
binding signal [6]: 0.147 E-score
binding signal [9]: 0.14 E-score
binding signal [10]: 0.0586 E-score
binding signal [7]: 0.409 E-score
binding signal [3]: 0.128 E-score
binding signal [5]: 0.249 E-score

CTACGCGA
binding signal [7]: 0.177 E-score
binding signal [3]: 0.0539 E-score
binding signal [5]: 0.417 E-score

ATTGACCA
binding signal [1]: 0.0698 E-score
binding signal [9]: 0.072 E-score
binding signal [10]: 0.107 E-score
binding signal [7]: 0.0788 E-score
binding signal [4]: 0.163 E-score
binding signal [11]: 0.129 E-score
binding signal [12]: 0.0794 E-score
binding signal [13]: 0.482 E-score

ACCTTACC
binding signal [2]: 0.306 E-score
binding signal [10]: 0.0631 E-score
binding signal [7]: 0.111 E-score
binding signal [4]: 0.417 E-score
binding signal [5]: 0.152 E-score

AATAGTCA
binding signal [9]: 0.0507 E-score
binding signal [10]: 0.061 E-score
binding signal [7]: 0.113 E-score
binding signal [3]: 0.0657 E-score
binding signal [11]: 0.178 E-score
binding signal [12]: 0.143 E-score
binding signal [13]: 0.413 E-score

AGAGGGAA
binding signal [1]: 0.114 E-score
binding signal [2]: 0.178 E-score
binding signal [9]: 0.0527 E-score
binding signal [10]: 0.0736 E-score
binding signal [8]: 0.111 E-score
binding signal [4]: 0.447 E-score
binding signal [11]: 0.0709 E-score
binding signal [12]: 0.0972 E-score
